Only a selection was taken, and hits are over-represented in it overall.
IDE exosite FP = exo-site inhibitors of human IDE, primary screen, biochemical, fluorescence anisotropy, probe displacement; purified IDE, FL-6b probe fluorescence polarization; hits give low values; Insulin-degrading enzyme (Homo sapiens), P14735; z-score at 20 µM; hit rate 6.3% among 17,000; AID 1259349, 2017;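 active means z-score of -3 or lower, meaning strong loss of probe binding signal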;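 further: His-tagged human IDE residues 42-1019 made in E. coli with 30 nM FL-6b probe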
Target sequence (P14735 42-1019 limits assumed): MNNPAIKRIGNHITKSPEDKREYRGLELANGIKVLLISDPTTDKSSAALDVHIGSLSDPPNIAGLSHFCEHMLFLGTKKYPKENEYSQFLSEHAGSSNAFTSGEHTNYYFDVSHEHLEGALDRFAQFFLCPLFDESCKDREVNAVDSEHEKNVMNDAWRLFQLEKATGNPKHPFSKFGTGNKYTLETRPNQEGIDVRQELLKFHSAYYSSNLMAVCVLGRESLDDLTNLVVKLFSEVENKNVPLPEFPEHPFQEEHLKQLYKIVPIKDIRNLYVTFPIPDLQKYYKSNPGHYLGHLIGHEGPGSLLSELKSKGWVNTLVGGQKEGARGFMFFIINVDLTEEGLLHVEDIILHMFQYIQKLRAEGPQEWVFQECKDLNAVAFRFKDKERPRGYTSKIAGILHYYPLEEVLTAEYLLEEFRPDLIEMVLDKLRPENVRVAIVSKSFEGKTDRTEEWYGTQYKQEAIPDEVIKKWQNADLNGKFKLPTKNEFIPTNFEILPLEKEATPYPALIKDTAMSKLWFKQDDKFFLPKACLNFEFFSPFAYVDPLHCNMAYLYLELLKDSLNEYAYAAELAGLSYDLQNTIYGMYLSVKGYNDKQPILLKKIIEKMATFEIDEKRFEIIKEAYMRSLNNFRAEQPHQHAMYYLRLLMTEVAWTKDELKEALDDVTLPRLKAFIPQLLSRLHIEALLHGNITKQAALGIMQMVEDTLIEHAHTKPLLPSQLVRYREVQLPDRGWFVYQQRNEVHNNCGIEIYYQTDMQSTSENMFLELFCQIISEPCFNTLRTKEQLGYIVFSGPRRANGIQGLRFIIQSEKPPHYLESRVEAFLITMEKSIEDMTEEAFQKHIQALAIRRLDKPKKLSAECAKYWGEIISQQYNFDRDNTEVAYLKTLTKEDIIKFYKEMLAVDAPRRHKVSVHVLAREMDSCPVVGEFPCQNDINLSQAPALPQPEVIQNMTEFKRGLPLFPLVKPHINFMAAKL
Starred values were filed as active, the others as inactive.

SMILES	IDE exosite FP
O=C(Nc1ccccc1)N1CCCCN2[C@H](C1)[C@H](c1ccc(C#Cc3ccccc3)cc1)[C@@H]2CO	-0.69
O=C(c1ccc(F)cc1)N1CC(=O)N2[C@H](CO)[C@H](c3ccc(C#CC4CCCCC4)cc3)[C@@H]2C1	4.2
CCC(=O)N1CCCCN2[C@H](CO)[C@@H](c3ccc(C#Cc4cccnc4)cc3)[C@@H]2C1	-5.2*
O=C(CN1CCOCC1)N1CCCCN2[C@H](C1)[C@@H](c1ccc(C#Cc3ccccc3F)cc1)[C@@H]2CO	-5*
O=C(C1CCOCC1)N1C[C@@H]2N[C@H](C1)C2c1ccc(-c2ccncc2)cc1 (stereo partly drawn)	2.1
CCC(=O)N1CCCCN2[C@H](CO)[C@H](c3ccc(C#Cc4ccccc4)cc3)[C@@H]2C1	-8.8*
N#C[C@H]1[C@@H](c2ccc(C#Cc3ccccc3F)cc2)[C@@H](CO)N1C(=O)C1CCC1	0.33
CCN(C[C@@H]1N[C@H](CO)[C@H]1c1ccc(-c2cccc(C#N)c2)cc1)C(=O)COC	3.3
COc1ccc2c3c([nH]c2c1)[C@H](CO)N(C(=O)c1ccc(F)cc1)CC31CCN(S(=O)(=O)c2cccs2)CC1	-1
Cc1cccc(S(=O)(=O)N2CCCCN3[C@H](CO)[C@@H](c4ccc(-c5cccnc5)cc4)[C@@H]3C2)c1	-3.7*
COc1ccccc1NC(=O)N1CCCCN2[C@H](CO)[C@H](c3ccc(-c4cccc(C)c4)cc3)[C@H]2C1	-1.5
C[C@@H](O)C#Cc1ccc([C@@H]2[C@H]3CN(C(=O)c4ccc(F)cc4)CCCCN3[C@H]2CO)cc1	2.2
O=C(NC[C@@H]1N[C@@H](CO)[C@H]1c1ccccc1)C1CCC1	2.5
Cc1ccccc1-c1ccc(C2[C@@H]3CN(Cc4cccnc4)C[C@H]2N3)cc1 (stereo partly drawn)	-14*
COc1ccc(-c2ccc([C@@H]3[C@@H](C#N)N(C(=O)NC4CCCCC4)[C@H]3CO)cc2)cc1	1.1
CCCNC(=O)N1[C@H](CO)[C@H](c2ccc(/C=C/c3ccccc3)cc2)[C@@H]1C#N	3.5
Cc1ccc(-c2ccccc2[C@H]2[C@@H](C#N)N(C(=O)Cc3cccnc3)[C@@H]2CO)cc1	1.3
CN(C)CC(=O)N1CC2(C1)[C@H](c1ccccc1)[C@H](CO)N2S(C)(=O)=O	1.3
O=C(c1ccccn1)N1CC(=O)N2[C@H](C1)[C@@H](c1ccc(-c3cccc(F)c3)cc1)[C@@H]2CO	-7.7*
COCC(=O)Nc1ccc2c(c1)[C@@H]1C[C@H](CC(=O)N[C@H](C)c3ccccc3)O[C@H](CO)[C@@H]1O2	1.1
O=C(CN1CCOCC1)N1CC(=O)N2[C@@H](CO)[C@H](c3ccc(-c4cccc(F)c4)cc3)[C@@H]2C1	-0.23
CN(C)C(=O)c1cccc(-c2ccc(C3[C@H]4CNC[C@@H]3N4Cc3cccnc3)cc2)c1 (stereo partly drawn)	1.1
O=C1CNC[C@@H]2[C@@H](c3ccc(C4=CCCC4)cc3)[C@H](CO)N12	1.2
O=C(c1ccccc1)N1CC(=O)N2[C@H](CO)[C@H](c3ccc(C#Cc4ccccc4)cc3)[C@H]2C1	-5.3*
COc1cccc(-c2ccc([C@@H]3[C@H]4CN(C(=O)C5CCC5)CC(=O)N4[C@H]3CO)cc2)c1	-9.3*
SMILES	IDE exosite FP
OC[C@@H]1[C@@H](c2ccc(-c3ccccc3)cc2)[C@@H]2CN(Cc3ccccn3)CCCCN12	-2.9
COCC(=O)NC[C@@H]1[C@@H](c2ccc(C3=CCCC3)cc2)[C@@H](CO)N1C(=O)C1CC1	4
O=C(C[C@H]1CC[C@H]2[C@@H](COC[C@H](O)CN2Cc2nccs2)O1)NCc1ccccc1Cl	-1.3
CC(=O)N1CC(=O)N2[C@H](C1)[C@H](c1ccc(-c3ccc(C#N)cc3)cc1)[C@@H]2CO	4.5
Cc1ccccc1-c1ccc([C@@H]2[C@H]3CN(C(=O)c4ccncc4)CC(=O)N3[C@H]2CO)cc1	-14*
CCCC#Cc1ccc([C@H]2[C@H]3CN(S(=O)(=O)Cc4ccccc4)CC(=O)N3[C@H]2CO)cc1	5.9
COCC(=O)N1[C@@H](CO)[C@H](c2ccccc2)C12CN(C(=O)c1ccccc1)C2	-0.064
COCC(=O)N1CC(=O)N2[C@H](CO)[C@H](c3ccc(C#Cc4cccnc4)cc3)[C@H]2C1	2
Cc1ccc(-c2ccc([C@@H]3[C@H](CO)N4CCCCN(Cc5cncnc5)C[C@@H]34)cc2)cc1	0.21
O=C(CC1CC1)N1CC(=O)N2[C@H](CO)[C@H](c3ccc(-c4cccnc4)cc3)[C@H]2C1	-0.58
COc1ccc(C#Cc2ccc([C@H]3[C@@H](CO)N4C(=O)CN(C(=O)C5CCOCC5)C[C@H]34)cc2)cc1	-1.4
CCCC#Cc1ccc([C@@H]2[C@@H](CO)N3CCCCN(CC4CCOCC4)C[C@@H]23)cc1	-1.2
O=C(c1cccnc1)N1CCCCN2[C@H](CO)[C@@H](c3ccc(C#Cc4ccccn4)cc3)[C@H]2C1	-4.7*
COCC(=O)N1CC(=O)N2[C@H](CO)[C@@H](c3ccc(C#CC4CC4)cc3)[C@@H]2C1	0.33
Cc1ccc(-c2ccc([C@@H]3[C@H](CO)N4C(=O)CN(C(=O)CN5CCOCC5)C[C@@H]34)cc2)cc1	-0.58
COc1cccc(S(=O)(=O)Nc2ccc3c(c2)C(=O)N(C)[C@H]2CC[C@@H](CC(=O)NCC4CCCCC4)O[C@H]2CO3)c1	-1.7
O=C(c1ccccn1)N1CC(=O)N2[C@H](C1)[C@H](c1ccc(-c3cccc(F)c3)cc1)[C@@H]2CO	3.1
CC(C)[C@@H]1CC=CC[C@H](C)Oc2ccccc2C(=O)N(C)[C@@H](Cc2ccccc2)C(=O)N1 (mixture of isomers)	0.75
Cc1ccccc1-c1ccc([C@H]2[C@H]3CN(C(=O)c4ccc(F)cc4)CC(=O)N3[C@H]2CO)cc1	-4.3*
CCC(=O)NC[C@@H]1[C@@H](c2ccc(-c3ccc(F)cc3)cc2)[C@@H](CO)N1C(=O)CC	-1.3
O=C(C1CCC1)N1CC(=O)N2[C@H](C1)[C@H](c1ccc(-c3ccccc3F)cc1)[C@@H]2CO	-0.87
C/C=C/c1ccc([C@@H]2[C@@H](CO)N3C(=O)CN(Cc4ccc(C(=O)OC)cc4)C[C@@H]23)cc1	2
O=C(Nc1ccccc1)N1CCCCN2[C@@H](CO)[C@@H](c3ccc(C#Cc4cccnc4)cc3)[C@@H]2C1	4.1
COc1ccc2c3c([nH]c2c1)[C@H](CO)NCC31CN(S(=O)(=O)c2cccs2)C1	-0.59
CN(C)C(=O)c1cccc(-c2ccc([C@H]3[C@@H](C#N)N(C(=O)C4CCC4)[C@H]3CO)cc2)c1	3.9
SMILES	IDE exosite FP
COc1cccc(C(=O)Nc2ccc3c(c2)C(=O)N(C)[C@H]2CC[C@H](CC(=O)NCc4ccc(F)cc4)O[C@H]2CO3)c1	-0.35
O=C(c1cccnc1)N1CCCCN2[C@H](CO)[C@H](c3ccc(C#Cc4cccnc4)cc3)[C@H]2C1	4.7
OC[C@@H]1[C@@H](c2ccc(-c3ccccc3)cc2)[C@H]2CN(Cc3cncnc3)CCCCN12	2.7
COc1ccccc1NC(=O)N1C[C@H](O)COC[C@H]2O[C@@H](CC(=O)NCCc3ccncc3)CC[C@@H]21	-0.1
COc1cccc(NC(=O)C[C@H]2CC[C@H]3[C@H](COc4ccc(NS(=O)(=O)c5cccc(F)c5)cc4C(=O)N3C)O2)c1	1
C[C@@H]1CN([C@@H](C)CO)C(=O)c2cc(NC(=O)Nc3ccccc3)ccc2O[C@@H](C)CCCCO[C@H]1CN(C)C(=O)Nc1ccccc1	1.2

Compound activity deposited in PubChem BioAssay by Broad Institute.
